How the values were obtained:
Test in all cases: log2 ratio of Biotin-Ahx-Ub-VS probe labelling (fragment/DMSO); higher = less target engagement (more negative = stronger competition), active = hit call of the paper (q ≤ 0.05, log2 ratio ≤ -1)
Settings in all cases: compound concentration: 200 uM; treatment time: 3 h
[1] = biological target: USP34 (UniProt Q70CQ2)
In short: (§1)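 Fragment (200 µM) or vehicle was incubated for 3 h with triplicate HEK293T lysate samples of 495 µg, which were then treated with Biotin-Ahx-Ub-VS at 0.5 µM final for 1 h. Labelled DUBs were enriched on NeutrAvidin, digested with LysC and trypsin, and analysed by diaPASEF LC-MS/MS. Values are average log2 fragment/vehicle ratios from an unpaired t-test on global-median-normalised Spectronaut label-free quantities, using proteins with ≥2 unique peptides.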

[2] = biological target: T1, USP36 (UniProt Q9P275)
T1 sequence (whole entry): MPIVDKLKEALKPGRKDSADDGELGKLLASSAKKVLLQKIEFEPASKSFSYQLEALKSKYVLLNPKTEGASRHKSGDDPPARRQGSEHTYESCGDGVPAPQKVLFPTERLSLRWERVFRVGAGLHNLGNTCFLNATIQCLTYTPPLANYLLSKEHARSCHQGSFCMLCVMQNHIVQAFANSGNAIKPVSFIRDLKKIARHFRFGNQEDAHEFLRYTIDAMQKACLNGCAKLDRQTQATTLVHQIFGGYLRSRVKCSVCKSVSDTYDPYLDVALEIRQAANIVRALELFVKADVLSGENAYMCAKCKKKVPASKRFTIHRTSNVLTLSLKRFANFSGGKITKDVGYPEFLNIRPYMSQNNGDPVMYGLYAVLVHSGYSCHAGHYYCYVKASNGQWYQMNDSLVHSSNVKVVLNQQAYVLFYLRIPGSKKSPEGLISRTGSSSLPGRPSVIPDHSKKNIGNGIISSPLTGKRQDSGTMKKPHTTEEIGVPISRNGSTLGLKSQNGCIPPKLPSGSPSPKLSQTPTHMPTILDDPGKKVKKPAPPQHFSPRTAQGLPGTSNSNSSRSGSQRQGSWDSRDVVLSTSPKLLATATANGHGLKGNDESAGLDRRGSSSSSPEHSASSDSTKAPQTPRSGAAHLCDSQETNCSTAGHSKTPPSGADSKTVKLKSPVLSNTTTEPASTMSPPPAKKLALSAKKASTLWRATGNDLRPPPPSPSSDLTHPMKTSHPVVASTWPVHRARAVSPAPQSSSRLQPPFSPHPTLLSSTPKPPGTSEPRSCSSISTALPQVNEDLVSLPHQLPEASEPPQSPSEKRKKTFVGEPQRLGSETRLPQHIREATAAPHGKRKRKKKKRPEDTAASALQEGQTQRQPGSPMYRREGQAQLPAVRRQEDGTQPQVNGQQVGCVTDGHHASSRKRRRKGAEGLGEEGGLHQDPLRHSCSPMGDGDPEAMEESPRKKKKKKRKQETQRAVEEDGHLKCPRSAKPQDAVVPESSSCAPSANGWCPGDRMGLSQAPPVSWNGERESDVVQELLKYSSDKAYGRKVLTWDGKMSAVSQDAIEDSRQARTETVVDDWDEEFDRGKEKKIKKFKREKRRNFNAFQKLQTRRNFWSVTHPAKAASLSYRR
In short: as §1

[3] = biological target: T2, USP38 (UniProt Q8NB14)
T2 sequence (whole entry): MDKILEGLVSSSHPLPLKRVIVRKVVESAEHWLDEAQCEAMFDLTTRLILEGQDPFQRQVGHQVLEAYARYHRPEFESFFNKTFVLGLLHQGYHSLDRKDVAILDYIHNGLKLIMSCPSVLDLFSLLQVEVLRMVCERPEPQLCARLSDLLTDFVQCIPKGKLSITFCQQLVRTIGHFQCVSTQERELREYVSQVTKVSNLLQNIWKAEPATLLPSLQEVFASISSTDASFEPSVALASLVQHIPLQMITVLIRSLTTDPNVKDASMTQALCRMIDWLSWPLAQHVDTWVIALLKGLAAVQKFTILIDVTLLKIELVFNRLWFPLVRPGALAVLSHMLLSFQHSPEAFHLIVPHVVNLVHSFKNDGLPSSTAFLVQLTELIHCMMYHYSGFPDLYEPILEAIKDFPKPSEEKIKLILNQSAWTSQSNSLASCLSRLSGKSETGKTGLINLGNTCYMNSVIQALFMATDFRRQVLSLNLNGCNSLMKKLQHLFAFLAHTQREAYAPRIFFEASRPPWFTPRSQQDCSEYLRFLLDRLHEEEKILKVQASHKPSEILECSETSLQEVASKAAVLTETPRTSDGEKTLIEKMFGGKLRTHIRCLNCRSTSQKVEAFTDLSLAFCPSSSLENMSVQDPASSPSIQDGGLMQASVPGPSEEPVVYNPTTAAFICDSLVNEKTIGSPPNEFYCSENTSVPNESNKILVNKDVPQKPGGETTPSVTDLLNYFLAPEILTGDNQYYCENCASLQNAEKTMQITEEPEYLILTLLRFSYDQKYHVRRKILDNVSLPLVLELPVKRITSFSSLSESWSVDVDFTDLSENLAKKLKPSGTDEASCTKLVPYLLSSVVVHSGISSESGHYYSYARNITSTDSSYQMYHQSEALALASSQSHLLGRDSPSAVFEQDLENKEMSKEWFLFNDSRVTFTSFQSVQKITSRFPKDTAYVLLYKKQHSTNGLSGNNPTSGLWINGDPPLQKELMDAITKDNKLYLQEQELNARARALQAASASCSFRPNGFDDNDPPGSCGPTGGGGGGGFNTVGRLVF
In short: as §1

[4] = biological target: T3, USP39 (UniProt Q53GS9)
T3 sequence (whole entry): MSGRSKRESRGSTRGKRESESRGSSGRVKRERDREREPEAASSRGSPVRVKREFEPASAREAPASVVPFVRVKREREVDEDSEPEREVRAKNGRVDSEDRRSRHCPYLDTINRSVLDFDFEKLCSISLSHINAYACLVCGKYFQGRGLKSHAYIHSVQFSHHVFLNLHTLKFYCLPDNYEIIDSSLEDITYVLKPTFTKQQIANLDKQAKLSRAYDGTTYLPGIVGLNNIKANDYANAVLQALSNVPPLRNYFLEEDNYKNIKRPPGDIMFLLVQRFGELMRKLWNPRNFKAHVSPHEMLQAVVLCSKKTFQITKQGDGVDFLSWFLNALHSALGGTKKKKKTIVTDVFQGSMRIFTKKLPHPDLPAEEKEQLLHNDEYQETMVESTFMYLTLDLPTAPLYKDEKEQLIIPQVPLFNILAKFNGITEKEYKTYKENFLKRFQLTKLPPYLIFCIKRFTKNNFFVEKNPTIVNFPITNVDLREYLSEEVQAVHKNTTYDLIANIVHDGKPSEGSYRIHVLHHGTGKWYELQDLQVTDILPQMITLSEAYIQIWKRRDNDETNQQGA
In short: as §1

[5] = biological target: T4, USP4 (UniProt Q13107)
T4 sequence (whole entry): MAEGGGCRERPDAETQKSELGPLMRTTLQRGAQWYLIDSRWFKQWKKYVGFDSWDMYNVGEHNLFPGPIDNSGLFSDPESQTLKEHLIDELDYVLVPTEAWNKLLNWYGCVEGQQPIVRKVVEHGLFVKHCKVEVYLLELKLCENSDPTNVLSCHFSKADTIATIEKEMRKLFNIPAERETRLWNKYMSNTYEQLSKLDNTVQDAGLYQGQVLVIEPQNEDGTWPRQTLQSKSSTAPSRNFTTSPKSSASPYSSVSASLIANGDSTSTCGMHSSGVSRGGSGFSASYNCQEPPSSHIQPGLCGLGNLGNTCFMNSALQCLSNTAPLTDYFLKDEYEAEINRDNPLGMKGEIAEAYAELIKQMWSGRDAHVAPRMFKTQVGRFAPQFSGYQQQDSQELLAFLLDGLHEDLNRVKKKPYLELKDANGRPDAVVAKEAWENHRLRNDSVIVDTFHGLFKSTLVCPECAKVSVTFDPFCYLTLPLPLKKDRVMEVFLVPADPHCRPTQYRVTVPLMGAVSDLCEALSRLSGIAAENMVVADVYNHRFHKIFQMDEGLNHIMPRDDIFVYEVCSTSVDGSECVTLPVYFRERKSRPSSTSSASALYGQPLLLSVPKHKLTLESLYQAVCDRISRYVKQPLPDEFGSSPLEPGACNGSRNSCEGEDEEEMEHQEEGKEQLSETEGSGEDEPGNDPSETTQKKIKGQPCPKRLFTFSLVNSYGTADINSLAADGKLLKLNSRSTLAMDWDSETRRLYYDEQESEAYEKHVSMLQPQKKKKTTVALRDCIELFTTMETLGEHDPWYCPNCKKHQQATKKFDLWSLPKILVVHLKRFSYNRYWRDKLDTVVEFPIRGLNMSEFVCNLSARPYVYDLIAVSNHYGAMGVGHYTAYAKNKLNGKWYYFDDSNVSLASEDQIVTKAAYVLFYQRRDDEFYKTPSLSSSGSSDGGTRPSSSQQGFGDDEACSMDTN
In short: as §1

Measured: log2 ratio of Biotin-Ahx-Ub-VS probe labelling

Sequence of USP34 (Q70CQ2 whole entry, the tested form may be a part): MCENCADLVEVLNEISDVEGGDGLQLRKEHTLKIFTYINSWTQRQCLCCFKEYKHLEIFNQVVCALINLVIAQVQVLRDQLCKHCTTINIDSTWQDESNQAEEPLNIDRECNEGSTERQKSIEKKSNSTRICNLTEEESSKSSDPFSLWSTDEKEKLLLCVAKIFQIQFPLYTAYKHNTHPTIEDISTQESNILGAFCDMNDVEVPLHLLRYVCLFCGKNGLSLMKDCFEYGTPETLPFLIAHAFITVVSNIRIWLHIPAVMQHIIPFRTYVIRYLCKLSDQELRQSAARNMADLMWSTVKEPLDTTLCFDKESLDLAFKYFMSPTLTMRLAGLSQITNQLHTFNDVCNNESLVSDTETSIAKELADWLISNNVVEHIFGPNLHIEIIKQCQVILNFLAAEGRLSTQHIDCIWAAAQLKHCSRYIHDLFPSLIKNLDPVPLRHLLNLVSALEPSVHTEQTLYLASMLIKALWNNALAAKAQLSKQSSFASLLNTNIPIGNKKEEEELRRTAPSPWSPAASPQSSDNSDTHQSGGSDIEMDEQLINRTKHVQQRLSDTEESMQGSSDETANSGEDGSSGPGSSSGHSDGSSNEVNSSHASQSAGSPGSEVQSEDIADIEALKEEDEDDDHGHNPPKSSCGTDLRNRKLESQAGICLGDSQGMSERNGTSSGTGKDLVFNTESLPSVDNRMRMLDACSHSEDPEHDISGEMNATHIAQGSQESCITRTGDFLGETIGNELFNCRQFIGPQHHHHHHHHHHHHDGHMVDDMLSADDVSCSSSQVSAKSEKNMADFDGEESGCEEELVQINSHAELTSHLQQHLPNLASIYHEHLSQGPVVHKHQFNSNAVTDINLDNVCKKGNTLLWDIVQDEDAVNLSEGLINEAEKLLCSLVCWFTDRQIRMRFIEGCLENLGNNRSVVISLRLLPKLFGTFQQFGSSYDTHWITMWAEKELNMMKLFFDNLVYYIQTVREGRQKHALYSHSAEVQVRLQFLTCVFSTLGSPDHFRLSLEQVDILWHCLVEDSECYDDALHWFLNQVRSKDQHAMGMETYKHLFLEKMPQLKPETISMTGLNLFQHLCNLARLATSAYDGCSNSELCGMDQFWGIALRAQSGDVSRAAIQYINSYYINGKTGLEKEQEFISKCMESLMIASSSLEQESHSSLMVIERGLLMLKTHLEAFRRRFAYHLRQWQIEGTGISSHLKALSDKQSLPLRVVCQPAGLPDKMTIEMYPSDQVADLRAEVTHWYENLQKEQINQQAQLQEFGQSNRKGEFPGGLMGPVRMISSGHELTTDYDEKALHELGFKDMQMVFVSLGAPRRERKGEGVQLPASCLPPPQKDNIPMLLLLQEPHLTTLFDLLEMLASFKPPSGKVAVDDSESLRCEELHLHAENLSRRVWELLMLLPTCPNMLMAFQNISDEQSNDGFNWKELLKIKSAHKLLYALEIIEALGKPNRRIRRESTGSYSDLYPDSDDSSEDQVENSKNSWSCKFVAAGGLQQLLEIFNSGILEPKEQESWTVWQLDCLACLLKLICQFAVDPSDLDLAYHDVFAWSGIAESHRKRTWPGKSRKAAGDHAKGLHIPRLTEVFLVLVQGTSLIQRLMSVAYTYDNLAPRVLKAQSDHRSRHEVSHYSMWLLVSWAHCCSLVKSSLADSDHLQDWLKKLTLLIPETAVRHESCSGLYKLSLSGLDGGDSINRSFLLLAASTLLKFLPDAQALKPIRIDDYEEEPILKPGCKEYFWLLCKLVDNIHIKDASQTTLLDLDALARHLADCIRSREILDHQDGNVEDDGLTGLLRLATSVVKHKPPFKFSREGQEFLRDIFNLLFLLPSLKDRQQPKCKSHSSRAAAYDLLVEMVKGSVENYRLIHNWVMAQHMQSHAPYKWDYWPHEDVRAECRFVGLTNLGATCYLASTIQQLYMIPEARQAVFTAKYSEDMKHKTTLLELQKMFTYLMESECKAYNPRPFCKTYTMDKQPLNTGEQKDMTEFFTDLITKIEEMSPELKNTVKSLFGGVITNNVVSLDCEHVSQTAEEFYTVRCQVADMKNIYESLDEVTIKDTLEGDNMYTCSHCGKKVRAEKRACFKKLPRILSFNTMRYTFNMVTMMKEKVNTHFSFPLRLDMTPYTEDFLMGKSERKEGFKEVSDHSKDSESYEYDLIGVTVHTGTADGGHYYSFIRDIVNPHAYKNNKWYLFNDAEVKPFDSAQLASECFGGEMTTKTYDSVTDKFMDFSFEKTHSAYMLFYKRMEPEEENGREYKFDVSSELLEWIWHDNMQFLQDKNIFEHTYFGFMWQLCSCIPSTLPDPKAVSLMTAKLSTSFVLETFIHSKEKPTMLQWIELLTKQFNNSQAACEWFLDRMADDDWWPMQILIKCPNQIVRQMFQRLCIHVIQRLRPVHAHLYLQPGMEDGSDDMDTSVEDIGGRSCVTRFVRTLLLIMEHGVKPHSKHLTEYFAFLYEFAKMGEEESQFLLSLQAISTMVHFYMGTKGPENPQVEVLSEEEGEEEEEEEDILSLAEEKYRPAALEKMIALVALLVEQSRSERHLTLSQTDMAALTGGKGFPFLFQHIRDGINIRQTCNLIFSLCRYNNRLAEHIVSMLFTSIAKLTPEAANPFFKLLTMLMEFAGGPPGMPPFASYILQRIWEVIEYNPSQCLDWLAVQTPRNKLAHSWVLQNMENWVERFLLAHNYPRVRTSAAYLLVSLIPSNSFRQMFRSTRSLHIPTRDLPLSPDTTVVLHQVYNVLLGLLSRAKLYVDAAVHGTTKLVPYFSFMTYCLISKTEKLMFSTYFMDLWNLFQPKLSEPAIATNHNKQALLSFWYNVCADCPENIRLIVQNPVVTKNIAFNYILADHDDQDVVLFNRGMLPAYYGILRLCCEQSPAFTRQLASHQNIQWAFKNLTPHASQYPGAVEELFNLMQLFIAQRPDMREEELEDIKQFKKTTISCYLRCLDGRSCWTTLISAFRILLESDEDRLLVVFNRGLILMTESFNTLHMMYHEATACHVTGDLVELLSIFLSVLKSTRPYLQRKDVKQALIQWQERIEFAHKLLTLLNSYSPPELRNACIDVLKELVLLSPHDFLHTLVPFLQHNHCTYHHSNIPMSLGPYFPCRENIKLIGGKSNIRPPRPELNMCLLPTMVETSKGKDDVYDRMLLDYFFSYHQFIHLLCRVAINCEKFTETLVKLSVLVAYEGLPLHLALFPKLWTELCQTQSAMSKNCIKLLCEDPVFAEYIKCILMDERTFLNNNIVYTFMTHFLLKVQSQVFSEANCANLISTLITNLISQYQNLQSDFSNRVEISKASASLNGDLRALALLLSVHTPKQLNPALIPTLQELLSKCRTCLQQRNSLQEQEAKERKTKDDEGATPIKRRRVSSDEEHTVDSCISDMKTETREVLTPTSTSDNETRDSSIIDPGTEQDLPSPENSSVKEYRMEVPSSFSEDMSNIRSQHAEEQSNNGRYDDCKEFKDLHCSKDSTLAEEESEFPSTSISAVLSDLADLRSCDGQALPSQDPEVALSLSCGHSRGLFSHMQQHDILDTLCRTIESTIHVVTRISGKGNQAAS

O=C(CCl)NCc1cccc(N2CCCC2=O)c1
inactive: [1] -0.203 | [2] -0.212 | [3] -0.128 | [4] -0.0958 | [5] 0.0693

— the supplement of paper PMC11732987, “Enantioselective OTUD7B fragment discovery through chemoproteomics screening and high-throughput optimisation” (Communications Chemistry, 2025)
